The record followed here is PubChem BioAssay.

The nature of experiment [1]: stimulators of insulin release from INS-1E, primary screen, cell-based, 5 mM glucose, NPC library (AID 1117329;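 active = compound raises insulin release from rat beta cells at 5 mM glucose, no numeric limit stated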). The following applies: rat INS-1E insulin secretion, at 10 µM, stronger effect = higher value.
Experiment [2] is described as follows: growth inhibition of GSK3B-pretreated HCT116 cells – cell-based, CellTiter-Glo, 0.2 to 20 µM (AID 1117336;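 active = compounds lowering colon cancer cell viability after pretreatment blocking the GSK3B kinase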). The following applies: HCT116 viability after GSK3B inhibitor, at 20 µM, stronger effect = higher value. For orientation: ATP-based viability assays read luminescence as a measure of living cells.
Experiment [3] in a line: inhibition of endothelial tube formation, primary screen, imaging, VEGF stimulated, CD31 staining, tube area, NPC library (AID 1117340;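 active = compound that reduces growth-factor-driven endothelial tube area in a mixed cell culture, no cutoff stated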). The following applies: VEGF-stimulated ADSC/ECFC co-culture, at 10 µM, stronger effect = higher value.
Experiment [4] can be described thus: glucagon-like peptide 1 release enhancers, primary assay, NCI-H716 cell line, NPC library (AID 1117341;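 active = compound raises GLP1 secretion from the human gut endocrine cells, with no numeric limit stated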). The following applies: NCI-H716 cells, at 10 µM, stronger effect = higher value.
The nature of experiment [5]: HCT116 colon cancer cell growth inhibition, primary screen, CellTiter-Glo luminescence, NPC library (AID 1117342). The following applies: at 20 µM (top of the series).
Experiment [6] can be described thus: CellTiter-Glo luminescent readout of SW480 viability loss, NPC library primary (AID 1117343;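 active = compounds that lower viability of the colon cancer cells in the luminescence readout, with no numeric limit stated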). The following applies: CellTiter-Glo luminescence; at 20 µM (top of the series).
A short description of experiment [7]: decreased DLD-1 cellular survival, CellTiter-Glo luminescent readout, NPC compound collection, primary HTS (AID 1117346;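 active = compounds that lower survival of DLD-1 colon cancer cells in the luminescence readout, no cutoff given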). The following applies: DLD-1 viability, CellTiter-Glo luminescence; at 20 µM (top of the series).
For experiment [8], the target named is 6-phosphogluconate dehydrogenase, decarboxylating (Homo sapiens) (UniProt P52209). Briefly: 6PGD enzyme inhibitors, primary screen, biochemical, human, recombinant enzyme, NADPH absorbance (AID 1159550;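 active = at least 20% inhibition of 6-phosphogluconate dehydrogenase activity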). The following applies: recombinant 6PGD, NADPH absorbance 341 nm; at 10 µM; stronger effect = higher value.
Experiment [9] in a line: differential killing of epithelial or mesenchymal cells, primary screen, imaging, PC-3E GFP, TEM4-18 mCherry, co-culture (AID 1345086;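 active = compounds killing one labelled cell type while sparing the other, by normalised counts and ratio limits, not self-fluorescent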;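 for all read-outs here: cells exposed to compound for 72 h before imaging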;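 for red/green cell ratio (normalised): normalised mesenchymal count divided by normalised epithelial count so high means epithelial killing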). The following applies: imaging cell counts, at 1 µM; for red/green cell ratio (normalised): actives lie on both sides, counts scaled to control wells, 1 = unselective.
Setting [10] is: measured here: epithelial PC-3E GFP cell survival.
Where [11] appears, read: measured here: mesenchymal TEM4-18 mCherry cell survival.

Active and inactive are the calls of the source.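 Rule for the calls, unless noted: active = compounds that lower survival of HCT116 colon cancer cells in the luminescence readout, no numeric limit stated; inactive = the rest.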

Sequence of 6-phosphogluconate dehydrogenase, decarboxylating (Homo sapiens) (P52209 whole entry, looked up): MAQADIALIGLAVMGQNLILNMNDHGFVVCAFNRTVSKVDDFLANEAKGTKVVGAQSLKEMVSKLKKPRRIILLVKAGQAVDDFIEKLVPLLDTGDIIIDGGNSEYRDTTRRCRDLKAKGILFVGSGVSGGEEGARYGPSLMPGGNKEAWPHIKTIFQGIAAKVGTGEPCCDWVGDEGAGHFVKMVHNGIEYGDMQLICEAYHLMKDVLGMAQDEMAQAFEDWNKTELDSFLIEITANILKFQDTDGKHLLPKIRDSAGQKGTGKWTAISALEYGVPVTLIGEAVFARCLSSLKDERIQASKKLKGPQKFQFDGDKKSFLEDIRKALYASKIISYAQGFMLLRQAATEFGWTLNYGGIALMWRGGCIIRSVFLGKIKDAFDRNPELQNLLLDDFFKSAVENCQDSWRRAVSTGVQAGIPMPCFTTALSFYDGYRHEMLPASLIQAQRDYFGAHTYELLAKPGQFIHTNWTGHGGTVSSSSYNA

Broadly, the inhibition is the relative decrease from the control value, in per cent. For the compound `Cc1[nH]c(C)c(Cl)c(=O)c1Cl`, the insulin secretion stimulation in experiment [1] was -1.1% (inactive). Further, the viability decrease in experiment [2] was 10.2% (inactive). In addition, the tube area decrease in experiment [3] is -15.3% (inactive). For the same compound, the GLP1 secretion stimulation in experiment [4] was 0.1% (inactive). Besides, the inhibition of viability in [5] is 6.55% (inactive). Further, the viability decrease (inhibition) was 29% (inactive) in experiment [6] and 11.2% (inactive) in experiment [7]. Besides, the inhibition in [8] is -15% (inactive). In addition, the red/green cell ratio (normalised) in experiment [9] is 0.99 (inactive). Besides, the normalised cell number in experiment [9] (setting [10]) was 1; in experiment [9] (setting [11]) it was 0.99.
Consider `CCCCCCOc1ccccc1C(N)=O`, for which the insulin secretion stimulation in experiment [1] was -0.6% (inactive). Besides, in [2], the viability decrease is -31.8% (inactive). Further, the tube area decrease in [3] is -2.6% (inactive). In addition, the GLP1 secretion stimulation in experiment [4] is -2.8% (inactive). Moreover, in [5], the inhibition of viability is 19.5% (inactive). Further, the viability decrease (inhibition) in experiment [6] is 36.2% (inactive); in [7], 11.6% (inactive). Also, in [8], the inhibition was -1.25% (inactive). Besides, in experiment [9], the red/green cell ratio (normalised) was 1 (inactive). The normalised cell number in experiment [9] (setting [10]) and in experiment [9] (setting [11]) was 0.94 each time.
As for `NC(N)=NCCN1CCCCCCC1`, in [1], the insulin secretion stimulation is -1.2% (inactive). In addition, in experiment [2], the viability decrease is 1.25% (inactive). Moreover, the tube area decrease in experiment [3] was 3.7% (inactive). For the same compound, the GLP1 secretion stimulation in experiment [4] is -0.1% (inactive). In addition, the inhibition of viability in [5] was 30% (inactive). Further, the viability decrease (inhibition) in experiment [6] was -11.2% (inactive); in experiment [7], 23.4% (inactive). Also, the inhibition in experiment [8] is 10.5% (inactive). In addition, the red/green cell ratio (normalised) in experiment [9] was 1.06 (inactive). In addition, the normalised cell number was 1.17 in [9] (setting [10]) and 1.23 in [9] (setting [11]).
On to `O=C(CCBr)N1CCN(C(=O)CCBr)CC1`, for which the insulin secretion stimulation in experiment [1] is -2.1% (inactive). For the same compound, in [2], the viability decrease was 56.1% (active). In experiment [3], the tube area decrease was 60.5% (active). Also, in experiment [4], the GLP1 secretion stimulation was -4.4% (inactive). Moreover, the inhibition of viability in experiment [5] is -0.5% (inactive). The viability decrease (inhibition) in experiment [6] is 3.9% (inactive); in experiment [7] it was -14% (inactive). Further, the inhibition in experiment [8] is -1.69% (inactive). The red/green cell ratio (normalised) in [9] is 1.19 (inactive). For the same compound, the normalised cell number came out at 1.07 in experiment [9] (setting [10]) and 1.28 in [9] (setting [11]).
On to `CN1CCN(C(c2ccccc2)c2ccccc2)CC1`, for which, in experiment [1], the insulin secretion stimulation is 5.5% (inactive). In addition, the viability decrease in [2] was -48% (inactive). In addition, in experiment [3], the tube area decrease was 22.5% (inactive). In addition, the GLP1 secretion stimulation in experiment [4] was 2.2% (inactive). The inhibition of viability in experiment [5] was 7.1% (inactive). Besides, the viability decrease (inhibition) was 4.5% (inactive) in experiment [6] and -11.9% (inactive) in experiment [7]. Further, the inhibition in [8] was -2.54% (inactive). Also, the red/green cell ratio (normalised) in experiment [9] was 1.46 (inactive). Moreover, the figures for the normalised cell number in experiment [9] (setting [10]) and in [9] (setting [11]) were 1.05 and 1.54, respectively.
As for `N=C(N)N`, the insulin secretion stimulation in experiment [1] was 1.1% (inactive). In addition, the viability decrease in [2] is -1.8% (inactive). Also, in [3], the tube area decrease was 12.8% (inactive). In [4], the GLP1 secretion stimulation is -1.2% (inactive). For the same compound, the inhibition of viability in experiment [5] is 1.3% (inactive). In addition, the figures for the viability decrease (inhibition) in [6] and in experiment [7] were 1% (active) and -1.3% (inactive), respectively. In experiment [8], the inhibition is 0.391% (inactive). Besides, the red/green cell ratio (normalised) in experiment [9] is 1.05 (inactive). In addition, the results for the normalised cell number in experiment [9] (setting [10]) and in experiment [9] (setting [11]) were 0.94 and 0.99, respectively.
Take `CO/N=C1\CN(c2nc3c(cc2F)c(=O)c(C(=O)O)cn3C2CC2)CC1CN` (centres undefined): the insulin secretion stimulation in experiment [1] is 3% (inactive). Also, the viability decrease in experiment [2] was -23.6% (inactive). The tube area decrease in experiment [3] is -6.9% (inactive). Moreover, in experiment [4], the GLP1 secretion stimulation is 1.1% (inactive). The inhibition of viability in [5] is -15% (inactive). Further, the viability decrease (inhibition) was -14.7% (inactive) in experiment [6] and -7.2% (inactive) in [7]. Further, the inhibition in experiment [8] was 2.88% (inactive). For the same compound, the red/green cell ratio (normalised) in experiment [9] is 0.94 (inactive). For the same compound, the normalised cell number in [9] (setting [10]) was 1.32; in experiment [9] (setting [11]), 1.24.
`CC(C)N=C(N)/N=C(\N)Nc1ccc(Cl)cc1`: the insulin secretion stimulation in experiment [1] was -3.1% (inactive). For the same compound, the viability decrease in experiment [2] is 14.7% (inactive). In experiment [3], the tube area decrease was 1.9% (inactive). For the same compound, in experiment [4], the GLP1 secretion stimulation was 5.1% (inactive). The inhibition of viability in experiment [5] is 13.5% (inactive). Also, the viability decrease (inhibition) in [6] is 67.6% (active); in experiment [7], 27.1% (inactive). The inhibition in [8] is 2.42% (inactive). In experiment [9], the red/green cell ratio (normalised) is 1.08 (inactive). For the same compound, the normalised cell number in experiment [9] (setting [10]) is 1.11; in experiment [9] (setting [11]), 1.2.
For the compound `NC[C@H]1O[C@H](O[C@H]2[C@H](O)[C@@H](O[C@H]3O[C@H](CO)[C@@H](O)[C@H](N)[C@H]3O)[C@H](N)C[C@@H]2N)[C@H](N)[C@@H](O)[C@@H]1O`, the insulin secretion stimulation in [1] was -0.7% (inactive). Moreover, the viability decrease in experiment [2] is -7.8% (inactive). For the same compound, in [3], the tube area decrease was -8.4% (inactive). Also, the GLP1 secretion stimulation in experiment [4] is 1.5% (inactive). The inhibition of viability in [5] was 9.9% (inactive). The viability decrease (inhibition) in experiment [6] is 6.5% (inactive); in experiment [7], -1.7% (inactive). Besides, the inhibition in [8] is 5.79% (inactive). Further, the red/green cell ratio (normalised) in experiment [9] was 1.19 (inactive). Besides, the normalised cell number in experiment [9] (setting [10]) worked out at 1.1; in experiment [9] (setting [11]) it was 1.31.
For `CCCCC1C(=O)N(c2ccccc2)N(c2ccccc2)C1=O`, the insulin secretion stimulation in experiment [1] was -1.7% (inactive). Further, in experiment [2], the viability decrease is -11.7% (inactive). Besides, the tube area decrease in [3] was 0.7% (inactive). Also, in experiment [4], the GLP1 secretion stimulation is -3.3% (inactive). In experiment [5], the inhibition of viability was 9.25% (inactive). Further, the viability decrease (inhibition) was 13.6% (inactive) in [6] and -12.9% (inactive) in experiment [7]. For the same compound, the inhibition in experiment [8] is 1.47% (inactive). For the same compound, the red/green cell ratio (normalised) in [9] is 0.97 (inactive). Besides, the results for the normalised cell number in experiment [9] (setting [10]) and in [9] (setting [11]) were 1.22 and 1.19, respectively.
As for `O=C(O)c1ccc(S(=O)(=O)N(Cl)Cl)cc1`, the insulin secretion stimulation in experiment [1] is 1.2% (inactive). Also, the viability decrease in experiment [2] was -8.9% (inactive). For the same compound, the tube area decrease in experiment [3] is -29.4% (inactive). Further, the GLP1 secretion stimulation in [4] is 0% (inactive). In experiment [5], the inhibition of viability was 8.13% (inactive). Further, the figures for the viability decrease (inhibition) in experiment [6] and in [7] were 16.9% (inactive) and -6.9% (inactive), respectively. For the same compound, the inhibition in experiment [8] was 13.4% (inactive). Moreover, the red/green cell ratio (normalised) in experiment [9] was 0.95 (inactive). For the same compound, the normalised cell number in experiment [9] (setting [10]) stood at 1.13; in experiment [9] (setting [11]), 1.08.
Regarding `Nc1nc2c(c(=O)[nH]1)N(C=O)C(CNc1ccc(C(=O)N[C@@H](CCC(=O)O)C(=O)O)cc1)CN2` (some centres undefined), the insulin secretion stimulation in experiment [1] is 3.9% (inactive). For the same compound, the viability decrease in experiment [2] was 19.3% (inactive). The tube area decrease in [3] is 1.3% (inactive). Besides, the GLP1 secretion stimulation in experiment [4] was 0.8% (inactive). Further, the inhibition of viability in experiment [5] is -11.6% (inactive). Also, the values for the viability decrease (inhibition) in experiment [6] and in experiment [7] were 24.4% (inactive) and -9.9% (inactive), respectively. Further, the inhibition in experiment [8] was -1.29% (inactive). Moreover, the red/green cell ratio (normalised) in experiment [9] is 1.45 (inactive). In addition, the normalised cell number is 0.95 in experiment [9] (setting [10]) and 1.38 in experiment [9] (setting [11]).
In the case of `CCO/C([O-])=N/c1c[n+](N2CCOCC2)no1`, in experiment [1], the insulin secretion stimulation was 0.9% (inactive). The viability decrease in experiment [2] is 22.3% (inactive). The tube area decrease in [3] is 2.4% (inactive). The GLP1 secretion stimulation in experiment [4] was -0.5% (inactive). In addition, the inhibition of viability in experiment [5] is 8.63% (inactive). The figures for the viability decrease (inhibition) in experiment [6] and in experiment [7] were 43.4% (inactive) and -1.5% (inactive), respectively. Also, the inhibition in experiment [8] was 16.2% (inactive). In addition, the red/green cell ratio (normalised) in experiment [9] is 0.9 (inactive). In addition, the figures for the normalised cell number in [9] (setting [10]) and in experiment [9] (setting [11]) were 1.04 and 0.94, respectively.
Take `O=C1OCCN1/N=C/c1ccc([N+](=O)[O-])o1`: in experiment [1], the insulin secretion stimulation is -3% (inactive). The viability decrease in [2] was 24.6% (inactive). In experiment [3], the tube area decrease was -8.5% (inactive). In addition, the GLP1 secretion stimulation in [4] is 5.7% (inactive). For the same compound, the inhibition of viability in experiment [5] was 12.3% (inactive). Further, the viability decrease (inhibition) was 74.9% (active) in [6] and 25.6% (inactive) in experiment [7]. For the same compound, in experiment [8], the inhibition is 12.5% (inactive). In experiment [9], the red/green cell ratio (normalised) was 1.17 (inactive). Further, the normalised cell number was found to be 0.95 in experiment [9] (setting [10]) and 1.11 in [9] (setting [11]).
